From PubChem BioAssay AID485367 (National Center for Advancing Translational Sciences (NCATS), 2010)
Among all 330,000 compounds or so, about 560 (0.17%) were called active. Inconclusive results (about 1%) are left out. The call rests on the fitted dose curve; in most records, active means well fitted inhibition curve with a large enough effect; inconclusive means small, poorly fitted or top-dose-only effect, or effect the other way; inactive means flat fitted curve, though single readings scatter. What follows is part of a selection rich in actives, with near analogues and random picks from the rest.

Biological target: ATP-dependent 6-phosphofructokinase (Trypanosoma brucei brucei) (UniProt O15648)
Assay: qHTS Assay to Find Inhibitors of T. brucei phosphofructokinase; further: nearly all actives have a fitted effect of over 60% in size
Conditions: T. brucei PFK, ADP-Glo luminescence; series mostly up to 57.5 µM; activity, negative = inhibition: at the top concentration
Excerpt: NIH Molecular Libraries Probe Production Network [MLPCN] NIH Chemical Genomics Center [NCGC] Grant: 1 R03 MH092153-01 PI Name: Malcolm Walkinshaw, University of Edinburgh NCGC Assay Overview: Various species of the protozoan family Trypanosomatidae are responsible for a range of serious human diseases in tropical and subtropical areas of the world. […] Many of the disorders caused by trypanosomatids are fatal if left untreated, but most currently used drugs are inefficient and toxic. […] Oxidative metabolism involving the mitochondrial tricarboxylic acid cycle and oxidative phosphorylation are repressed in these parasites, and recent RNA interference (RNAi) experiments have shown that even partial depletion of certain individual glycolytic enzymes can lead to the death of cultured parasites. One such glycolytic enzyme, phosphofructokinase (PFK), catalyzes the formation of fructose-1,6-bisphosphate (F1,6BP) and ADP from fructose-6-phosphate (F6P) and ATP, and in many metabolic circumstances makes an important contribution to the control of flux through the glycolytic pathway. As a specific glycolytic target, PFK is particularly attractive as it catalyzes the first irreversible step in glycolysis, and structural and kinetic studies have shown very substantial and essential differences from corresponding host enzymes, allowing for the discovery of parasite-selective inhibitors. The goal of this screen is to find small-molecule inhibitors of T. brucei PFK using a biochemical assay that measures PFK activity as a function of ADP production. A luminescence-based assay for T. brucei PFK activity has been developed which uses luciferase to detect production of ADP. Traditional luciferase-based nucleotide detection reagents rely on ATP production as a direct substrate for the luciferase reaction; however, PFK catalyzes the transfer of a phosphate from ATP to F6P, resulting in the net depletion of ATP. To directly measure the ADP product of the PFK reaction, we used the ADP-Glo detection kit (Promega), which utilizes two separate reactions to 1) deplete all remaining uncatalyzed ATP and 2) convert all remaining ADP to ATP, which is then detected through a traditional luciferase-coupled reaction. Compounds were screened as a concentration-titration series that ranged from 57 uM to 0.7 nM.
NCGC Assay Protocol Summary: NCGC Assay Protocol Summary: Substrate buffer was dispensed into white, solid 1536-well plates at 3uL/well in 0.1M triethanolamine (TEA) buffer, pH 8.0, containing final concentrations of 5 mM MgCl2, 0.01% Tween20, 0.5 mM fructose-6-phosphate (F6P) and 0.1mM ATP. Then, 23 nL of compounds or DMSO were delivered to each well using a pin tool. One uL T. brucei PFK (0.1M TEA, 0.01% Tween20, 0.1% bovine serum albumin (BSA) and 1.25nM PFK, final concentrations) was then dispensed, and plates were incubated at room temperature for 45 min. The luminescent detection reagent, ADP-Glo (Promega), was then added in two steps: the first reagent, ADP-Glo (which converts remaining uncatalyzed ATP), was added at 2.5uL/well and incubated for ten minutes at room temperature, and the second component, Kinase Detection reagent (which converts ADP to ATP as a substrate for luciferase-based luminescence), was added immediately after at 5uL/well, followed by one final ten minute room temperature incubation. The plates were measured on a ViewLux plate reader for luminescent signal using a clear filter with a one second exposure. The %Activity was determined from the corrected luminescence values. As no specific T. brucei PFK inhibitors have been identified in the literature, 1x (1.25nM) and 0x PFK enzyme controls (untreated) were included to normalize %Activity of identified inhibitors; 0x enzyme values corresponded to 100%Activity (full inhibition), while 1x PFK enzyme values were used to normalize 0%Activity (no inhibition). Concentration-response curves were fitted to the signals arising from the resulting luminescence. […]
Potency means the concentration at half of the fitted maximal effect.

ATP-dependent 6-phosphofructokinase (Trypanosoma brucei brucei), sequence (O15648 whole entry, looked up): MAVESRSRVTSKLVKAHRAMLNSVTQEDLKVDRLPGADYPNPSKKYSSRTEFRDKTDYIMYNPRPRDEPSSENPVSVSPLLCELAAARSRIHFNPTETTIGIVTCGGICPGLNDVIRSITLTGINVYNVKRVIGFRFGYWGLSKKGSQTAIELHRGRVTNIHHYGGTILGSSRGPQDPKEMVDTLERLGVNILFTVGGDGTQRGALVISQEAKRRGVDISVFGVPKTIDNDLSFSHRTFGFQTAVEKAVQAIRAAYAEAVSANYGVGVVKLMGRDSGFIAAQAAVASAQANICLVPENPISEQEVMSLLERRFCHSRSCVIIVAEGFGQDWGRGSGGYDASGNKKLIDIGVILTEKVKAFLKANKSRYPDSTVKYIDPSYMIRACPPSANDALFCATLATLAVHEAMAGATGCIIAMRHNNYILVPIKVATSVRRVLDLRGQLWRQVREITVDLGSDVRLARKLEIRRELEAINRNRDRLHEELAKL

activity, negative = inhibition, inactive:
Nc1nc(Nc2ccccc2F)nc(NC2CCCCC2)c1[N+](=O)[O-] -7.16%, CCN(CC(=O)N1CCCC1)S(=O)(=O)c1ccc(F)cc1 1.92%, Cc1ccnc(NC(=O)c2ccc(Cl)c([N+](=O)[O-])c2)c1 -21.5%, O=C(Cn1c(COc2ccccc2)nc2ccccc21)Nc1cc(Cl)c(Cl)cc1Cl -10.8%, COc1cccc(N=c2oc3c(C)ncc(CO)c3cc2C(N)=O)c1 -0.59%, N#Cc1ccccc1-n1c(N)c(C(=O)N2CCCC2)sc1=S 0.585%, CCCN1C2CCCC1CC(NC(=O)NC13CC4CC(CC(C4)C1)C3)C2 (stereo unspecified) -1.81%, O=C(COC(=O)CNS(=O)(=O)c1ccccc1)NC12CC3CC(CC(C3)C1)C2 -2.55%, Cc1nc2ccccc2c(=O)n1NC(=O)c1ccccc1 2.74%, CCOC(=O)N1CCN(C(=O)CN(C2CCCCC2)S(C)(=O)=O)CC1 -3.12%, S=c1[nH]c2ccccc2c2ccccc12 -0.408%, Cc1cc(NS(=O)(=O)c2ccc(NC(=O)C(C)Oc3cccc(C)c3C)cc2)nc(C)n1 (stereo unspecified) -5.56%, O=C(c1ccccc1)c1cc(-c2ccccn2)c(N2CCOCC2)s1 1.02%, C/C(=N/Nc1ccc(Cl)cc1)c1cnnc(-c2ccccc2)n1 5.32%, COc1ccc(NS(=O)(=O)c2ccc(C)c(C(=O)NNC(=O)c3csc(N4CCOCC4)n3)c2)cc1 -10%, CCOCCOC(=O)C1=C(C)N(C)C(=O)NC1c1ccccc1F (stereo unspecified) 0.633%, O=C(COC(=O)C12CC3CC(CC(C3)C1)C2)NCc1ccco1 3.92%, Nc1ccc(Nc2cc(O)c3ncccc3c2)cc1 -7.91%, COc1cccc(S(=O)(=O)NCc2ccc(C(=O)NCc3ccccn3)cc2)c1 -1.83%, CC(C)CN(CC(C)C)CC(O)CN(c1ccccc1)S(=O)(=O)c1ccccc1[N+](=O)[O-] (stereo unspecified) -3.71%, CC1CCN(C(=O)CN(c2ccc(Oc3ccccc3)cc2)S(C)(=O)=O)CC1 -2.4%, CC(C)=CC(=O)Nc1nnc(-c2ccc(F)cc2)s1 -10%, CC(Oc1cc2oc(=O)c3c(c2cc1Cl)CCCC3)C(=O)NCc1ccncc1 (stereo unspecified) 0.885%, O=[N+]([O-])c1ccc(N2CCN(c3ccc(O)cc3)CC2)c(Cl)c1 2.76%, Nc1cc(N)nc(SCc2ccc(Cl)cc2)n1 -10.3%, C=CCn1cc(-c2cccc(C(F)(F)F)c2)cc(C#N)c1=O -1.02%, O=C(COC(=O)CCCN1C(=O)c2cccc3cccc(c23)C1=O)NC1CCS(=O)(=O)C1 (stereo unspecified) -7.52%, Cc1ccc(OCC(=O)N2CCN(C(=O)c3cccnc3)CC2)cc1 -0.802%, CCOC(=O)c1cnc(SC)nc1Sc1ccc(Cl)cc1Cl -2.53%, CC1CCC(N2CC(=O)N(Cc3ccc4c(c3)OCO4)C(c3ccc(F)cc3)C2=O)CC1 (stereo unspecified) -0.311%, CN[C@H](C(=O)NC[C@H]1O[C@@H](n2cnc3c(N)ncnc32)[C@H](O)[C@@H]1O)[C@@H](C)OCc1ccccc1 -2.64%, Cc1cccn2c(CN(C)C3CCCc4ccccc43)c(C(=O)N3CCOCC3)nc12 (stereo unspecified) 0.624%, COC(=O)c1cccc(NC(=O)CN2CCC(NC(=O)c3cc(OC)c(OC)c(OC)c3)CC2)c1 0.362%, CC(C)c1ccc(N2CCN(C(=O)c3ccccc3NC(=O)/C=C(\C(=O)O)c3ccccc3)CC2)cc1 0.784%, C/C(=N/N1CCN(Cc2cccc3ccccc23)CC1)c1cccnc1 6.89%, CCOc1ccc(NCCC(=O)c2ccc3c(c2)OCO3)cc1 0.639%, O=C(Nc1nnc(Cc2ccc(Cl)cc2)s1)c1cccnc1 -6.39%, O=C(NC1CCCCC1)c1ccc(CNc2c(N3CCOCC3)c(=O)c2=O)cc1 2.59%, Cc1ccc(C(CC(=O)O)NC(=O)c2ccc(S(=O)(=O)N3CCCC3)cc2)cc1 (stereo unspecified) -3.41%, Cc1cccc(CCNS(=O)(=O)c2ccc(S(=O)(=O)NC3CCCC3)cc2)c1 0.864%, CCOc1cc(/C=N/n2cnnc2)c(Br)cc1O -1.74%, COCc1ccc(C(=O)N2CCc3c([nH]c4ccccc34)C2c2ccccn2)s1 (stereo unspecified) -0.831%, CCOc1ccc(C(c2c(C)[nH][nH]c2=O)c2c(C)[nH][nH]c2=O)cc1OCC -5.84%, COc1cc(S(=O)(=O)N2CCOCC2)ccc1NC(=O)COc1ccc(N(C)S(=O)(=O)c2ccc(C)cc2)cc1 4.44%, CC(C)[C@H](NC(=O)N1CCn2c1nc1ccccc12)C(=O)NCCc1ccccc1 10.6%, O=C(NCC(=O)N1CCCC(C(F)(F)F)C1)c1ccccc1F (stereo unspecified) -6.74%, Cc1nn(Cc2ccc(F)cc2)c(C)c1NC(=O)c1cccnc1Cl 0.406%, CC(C)C[C@H](NC(=O)N1CCn2c1nc1ccccc12)C(=O)NC1CC1 1.02%, O=C(NC1CCN(Cc2ccccc2)CC1)c1cc(Br)c(Br)[nH]1 -0.675%, Cc1c(Cl)cccc1NC(=O)Nc1ccc(C(=O)N2CCCC2)cc1 -3.91%, OC(CNCC1CCCO1)Cn1c2ccc(Br)cc2c2cc(Br)ccc21 (stereo unspecified) -2.71%, Cc1cc(NC(=O)COC(=O)/C=C/c2ccc(C)o2)no1 8.73%, COc1ccc(CNC(=O)C(NS(=O)(=O)c2cccc3nsnc23)C(C)C)cc1 (stereo unspecified) -7.82%, CCOc1ccc(Oc2nc(C)cc(OC)n2)nn1 -6.66%, O=C(COC(=O)c1cccc(Cl)c1)Nc1ccc2[nH]c(=O)[nH]c2c1 -4.67%, CC(=O)c1nnn(-c2ccc(Cl)cc2C#N)c1C -1.18%, O=S(=O)(NC1CC1)c1ccc(F)c(F)c1 0.12%, Cc1cc(C(=O)Nc2c(C)nn(Cc3ccccc3)c2C)on1 3.52%, O=C(COC(=O)c1cc(=O)[nH]c2ccccc12)NCc1cccc(Cl)c1 -11.9%, NC(=O)c1ncc(C(F)(F)F)cc1Oc1ccc(F)cc1 2.27%, COCCNC(=O)COc1ccc(N(C)S(=O)(=O)c2ccc3ccccc3c2)cc1 1.54%, O=C(NC(Cc1ccccc1)C(=O)N1CCCC(C(F)(F)F)C1)c1ccccc1 (stereo unspecified) 1.45%, CS(=O)(=O)N(CC(=O)N1CCOCC1)c1cccc(Cl)c1Cl -5.81%, C=CCOc1ccc(/C=C2\SC(=S)N(CCC(=O)O)C2=O)cc1 -6.36%, Cc1ccn2c(=O)c(NC(=O)c3cccc4ccccc34)c(C)nc2c1 -3.25%, CN1C(CC(=O)Nc2ccc(Br)cc2)c2ccccc2CC1(C)C (stereo unspecified) 3.31%, CCOc1ccc(NC(=O)c2ccc(CSc3nnnn3C)cc2)cc1 -15.6%, Cc1nc2nc(COc3ccccc3)[nH]n2c(=O)c1C 3.97%, CN1CCN(C(=O)c2ccc(NS(=O)(=O)c3ccccc3)cc2)CC1 -0.0214%, COc1ccc(NC(=O)Cn2cc(C(=O)c3ccncc3)c(=O)c3cc(C)ccc32)cc1Cl -0.896%, NC(=O)c1ccc(Nc2ccc3nonc3c2[N+](=O)[O-])cc1 0.218%, O=C1CCN(Cc2ccccc2)CCN1[C@H](CSc1ccccc1)c1ccccc1 0.129%, Cc1ccc(C(C[N+](=O)[O-])c2c(C)cc3ccccn23)cc1 (stereo unspecified) -0.525%, O=C(COC(=O)/C=C/c1ccc(OC(F)F)cc1)NC1CCCCC1 6.89%, COC(=O)CNC(=O)c1ccc2c(c1)S(=O)(=O)c1ccccc1C2=O -1.45%, CCCCNC(=O)OCCSCCS(=O)(=O)c1ccc(Cl)cc1 -7.12%, O=C1CSC(=S)N1c1ccc(O)cc1 -1.23%, CC(=O)NCc1ccc(-c2csc(NC(=O)CCCc3nc4ccccc4c(=O)[nH]3)n2)cc1 1.84%, Cc1ccc(N2C(=O)C(CC(=O)Nc3cccc(F)c3)N(CCc3ccncc3)C2=O)cc1 (stereo unspecified) -1.36%, O=C(COC(=O)c1cc[n+]([O-])cc1)Nc1ccc(Cl)c(C(F)(F)F)c1 -23.6%, O=C(CN(CC1CCCO1)C(=O)CNS(=O)(=O)c1ccc(F)cc1)NCc1ccco1 (stereo unspecified) -5.87%, O=C(Nc1ccc(Cl)c(Cl)c1)N1CC=C(c2ccccc2)CC1 -23.1%, CCN(CC(=O)Nc1cccc(S(=O)(=O)N2CCCCC2)c1)Cc1ccccc1 3.5%, CC(C)c1ccc(NC(=O)Cn2ncc3ccccc32)cc1 2.07%, CCC(C)c1ccc(NC(=O)COC(=O)C2CCCC2)cc1 (stereo unspecified) -1.93%, O=c1oc2ccccc2c(CNc2ccccc2)c1[N+](=O)[O-] 1.56%, N#CCSc1nn(-c2ccc(F)cc2)c(=S)s1 0.779%

Potency, active:
Cn1sc(=O)c2cc(S(=O)(=O)NC3CC3)ccc21 15.1 µM, O=c1ccc2c(-c3ccccc3S(=O)(=O)O)c3ccc(O)c(O)c3oc-2c1O 2.39 µM, Cc1[nH][nH]c(=O)c1C(c1ccc2c(c1)OCO2)c1c(C)[nH][nH]c1=O 23.9 µM, Cc1ccnc(-n2sc3ccccc3c2=O)n1 7.57 µM, O=C1CSC(=S)N1c1ccc(Cl)c(Cl)c1 21.3 µM, N/C(=N\OC(=O)Nc1ccc(Cl)c(Cl)c1)c1ncc(C(F)(F)F)cc1Cl 13.5 µM, Nc1ccccc1SC(C[N+](=O)[O-])c1ccccc1 (stereo unspecified) 13.5 µM, O=C(CSc1nc2ccccc2c(=O)[nH]1)Nc1nc(-c2ccc(Br)cc2)cs1 2.69 µM, Cc1ccc(-c2nn(-c3ccccc3)cc2/C=C2\SC(=S)N(CCCCCC(=O)O)C2=O)o1 4.78 µM, CCOc1cccc(/C=N/N2C(=O)CSC2=S)c1O 7.57 µM, Nc1nc(SCc2ccc([N+](=O)[O-])cc2)c2ncn(C3OC(CO)C(O)C3O)c2n1 (stereo unspecified) 12 µM, Cc1c(CC(=O)N2CCN(C(=O)C3COc4ccccc4O3)CC2)c(=O)oc2c(O)c(O)ccc12 (stereo unspecified) 4.78 µM, O=C(NCc1ccc(Cl)c(Cl)c1)c1cccnc1 23.9 µM, COc1ccc(C(=O)OCC(=O)Nc2ccc3[nH]c(=O)[nH]c3c2)c(OC)c1OC 21.3 µM
